Results filed as inconclusive are left out. Calls of active or inactive are those of the source. The calls were made as follows: active = hit-call score of the fitted dose curve at least 0.9, where 1 is the maximum; inconclusive = response in the unintended direction; inactive = score below 0.9.
Read-out: Broad substrate specificity ATP-binding cassette transporter ABCG2 (Homo sapiens) (UniProt Q9UNQ0)
Assay: CLD_ABCG2_6hr: CellzDirect (CLD) Gene Expression Assay for ABC Transporter (ABCG2) at 6 hours (AID 2283660)
Description: CLD_6hr is a cell-based, multiplexed-readout assay that uses hepatocyte, a human liver primary cell, with measurements taken at 6 hours after chemical dosing in a 96-well plate.CLD_ABCG2_6hr is one of 16 assay component(s) measured or calculated from the CLD_6hr assay. It is designed to make measurements of mRNA induction, a form of inducible reporter, as detected with chemiluminescence signals by Quantitative Nuclease Protection Assay (qNPA) technology.Data from the assay component CLD_ABCG2_6hr was analyzed at the endpoint, CLD_ABCG2_6hr, in the positive analysis fitting direction relative to DMSO as the negative control and baseline of activity. Using a type of inducible reporter, gain-of-signal activity can be used to understand changes in the reporter gene as they relate to the gene ABCG2. Furthermore, this assay endpoint can be referred to as a primary readout. To generalize the intended target to other relatable targets, this assay endpoint is annotated to the transporter intended target family, where subfamily is ABC transporter.
Human hepatocyte cultures were treated daily for two consecutive days with fresh dosing solutions containing appropriate concentrations of the 320 ToxCast chemicals (chemical identities were blinded to CellzDirect and other ToxCast collaborators), vehicle control (0.2% DMSO), and positive control inducers as summarized in Table 1. Due to the large number of treatment groups and chemicals examined, the ToxCast chemicals were divided into two groups (spanning two independent cultures of hepatocytes from separate donor preparations (Hu778: ToxCast plates 1 and 2; Hu776: ToxCast plates 3 and 4). Each preparation of human hepatocyte cultures was treated with respective vehicle control, medium only control, set of six positive controls/reference chemicals for the five hepatic receptor pathways, and a subset of eight of the ToxCast chemicals (indoxacarb, pyrithiobac-sodium, norflurazon, cyhalofop-butyl, methomyl, thiram, acetochlor, and propiconazole). These replicate data, coupled with internal replicates designed within the blinded ToxCast chemical library, provided additional data to evaluate interindividual differences between hepatocyte preparations and their potential impact on chemical profiles.Cell morphology and integrity were evaluated using phase-contrast microscopy as an indicator of hepatocyte cell health (Tyson & Green, 1987). Cultures for each treatment group (i.e., media, vehicle [0.2% DMSO], positive control inducers [multiple concentrations], and the ToxCast chemicals [multiple concentrations]) were observed and cell morphology was assessed relative to vehicle control cultures at each harvest time point (0, 6, 24, or 48 h). […] Images were evaluated at the conclusion of the study to assess changes in cell integrity and account for the effects of chemical exposure on uncharacteristic changes in concentration-dependent gene expression profiles. The results from these determinations of apparent cytotoxicity were annotated (yes/no) alongside the corresponding qNPA data for reference.At the conclusion of each treatment period, hepatocyte cultures (96-well) were washed with 1 volume of HBSS, lysed by addition of 25 ul ArrayPlate lysis buffer (HTG, Tucson, AZ), and 70 ul/well of Denaturation Oil, denatured by incubation at 95C for 10 min, and frozen at approximately -70C until analysis by nuclease protection assay (qNPA) (Roberts et al., 2007). For qNPA analysis, cell lysates were thawed at 50C for approximately 30 min, qNPA probes were added, and samples were incubated at 95C for 10 min to begin the detection process by denaturing the target RNA, dissociating the duplexes and secondary structure hybridization. At the conclusion of the hybridization period, S1 nuclease reagent was added to each sample to digest all nonprotected nucleotides at 50C for 60-90 min. […]

Chain of Broad substrate specificity ATP-binding cassette transporter ABCG2 (Homo sapiens) (Q9UNQ0 whole entry, looked up): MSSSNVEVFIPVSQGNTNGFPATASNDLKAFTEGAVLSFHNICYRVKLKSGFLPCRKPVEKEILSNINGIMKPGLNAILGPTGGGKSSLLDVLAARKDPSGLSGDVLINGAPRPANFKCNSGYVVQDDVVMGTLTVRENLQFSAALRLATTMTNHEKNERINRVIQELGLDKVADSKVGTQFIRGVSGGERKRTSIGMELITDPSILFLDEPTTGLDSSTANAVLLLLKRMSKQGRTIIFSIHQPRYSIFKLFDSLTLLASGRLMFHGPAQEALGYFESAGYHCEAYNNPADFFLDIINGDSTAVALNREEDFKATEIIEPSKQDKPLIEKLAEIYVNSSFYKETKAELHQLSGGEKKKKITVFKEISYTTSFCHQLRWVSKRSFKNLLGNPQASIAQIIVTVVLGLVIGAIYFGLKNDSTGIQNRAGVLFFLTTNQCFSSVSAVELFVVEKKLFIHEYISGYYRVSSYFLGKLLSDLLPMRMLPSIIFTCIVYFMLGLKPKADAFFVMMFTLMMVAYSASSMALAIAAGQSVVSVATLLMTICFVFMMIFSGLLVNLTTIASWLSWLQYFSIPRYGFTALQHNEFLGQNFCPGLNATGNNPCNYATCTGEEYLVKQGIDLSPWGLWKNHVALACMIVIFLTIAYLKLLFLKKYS

Row | Compound | outcome
1 | COC(=O)CSc1cc(N=c2sc(=O)n3n2CCCC3)c(F)cc1Cl | inactive
2 | CC(C)(c1ccc(O)cc1)c1ccc(O)cc1 | inactive
3 | O=C(O)C1(C(=O)Nc2ccc(Cl)cc2Cl)CC1 | inactive
4 | S=C(S)NCCNC(=S)S.[Mn+2].[S-]C([S-])=NCCN=C([S-])[S-].[Zn+2] | inactive
5 | C=CCOC(Cn1ccnc1)c1ccc(Cl)cc1Cl (centres undefined) | inactive
6 | CCCCCOC(=O)COc1cc(N2C(=O)C3=C(CCCC3)C2=O)c(F)cc1Cl | inactive
7 | CCCCOCCOCCOCc1cc2c(cc1CCC)OCO2 | inactive
8 | C#CCOC(=O)[C@@H](C)Oc1ccc(Oc2ncc(Cl)cc2F)cc1 | inactive
9 | CCSC(=O)N(CC(C)C)CC(C)C | inactive
10 | CC(C)(C)[C@@H](O)[C@@H](Cc1ccc(Cl)cc1)n1cncn1 | inactive
11 | CCNc1nc(N)nc(Cl)n1 | inactive
12 | CCCCCCC(C)OC(=O)COc1nc(F)c(Cl)c(N)c1Cl (centres undefined) | inactive
13 | CC1(C)C(C=C(Cl)Cl)C1C(=O)OCc1cccc(Oc2ccccc2)c1 (centres undefined) | inactive
14 | CCC(O)=C1C(=O)CC(C(=O)O)CC1=O (centres undefined) | inactive
15 | CCCN(CCC)C(=O)SCC | inactive
16 | CCOC(=O)[C@H](C)Oc1ccc(Oc2nc3ccc(Cl)cc3o2)cc1 | inactive
17 | Cc1nn(C)c(Oc2ccccc2)c1C=NOCc1ccc(C(=O)OC(C)(C)C)cc1 | inactive

Row | Compound | outcome
18 | CCCCC(CC)CN1C(=O)C2C3C=CC(C3)C2C1=O (centres undefined) | inactive
19 | CCCOC(=O)c1ccc(C(=O)OCCC)nc1 | inactive
20 | CCC(C)OC(=O)N1CCCCC1CCO (centres undefined) | inactive
21 | O=C(Nc1ccc([N+](=O)[O-])cc1Cl)c1cc(Cl)ccc1O | inactive
22 | N#CSCSc1nc2ccccc2s1 | inactive
23 | c1ccc(Nc2ccccc2)cc1 | inactive
24 | COC(=O)c1c(Cl)nn(C)c1S(=O)(=O)NC(=O)Nc1nc(OC)cc(OC)n1 | inactive
25 | CCCOC(=O)NCCCN(C)C | inactive
26 | CCCCC(CC)COC(=O)c1ccccc1C(=O)O (centres undefined) | inactive
27 | OB(O)O | inactive
28 | CCCCOC(=O)[C@@H](C)Oc1ccc(Oc2ccc(C(F)(F)F)cn2)cc1 | inactive
29 | COC(=O)c1cccc(C)c1S(=O)(=O)NC(=O)Nc1nc(OCC(F)(F)F)nc(N(C)C)n1 | inactive
30 | CCN(CC)C(=O)c1cccc(C)c1 | inactive
31 | COC(=O)c1ccc(I)cc1S(=O)(=O)NC(=O)Nc1nc(C)nc(OC)n1 | inactive
32 | COCCO | inactive
33 | COC(=O)c1ccccc1C(=O)O | inactive
34 | CCOC(=O)C(C)Oc1ccc(Oc2cnc3cc(Cl)ccc3n2)cc1 (centres undefined) | inactive
